From PubChem
Hits are enriched below; roughly 2.6% of the tested compounds scored in any of these assays.
NFkB binder: NF-kappa-B p105 (human) binding | calls only | AID 624139 | Small molecule microarray, anti-His fluorescence binding | P19838 | 1.3% of 17,000 active;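 active means spot fluorescence over background significantly raised, with a chance value under 7% in all four replicate spots of the compound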;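 further: probe protein is his-tagged human p50 processed subunit at 1 µg/ml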
Target sequence (P19838 1-433 limits assumed): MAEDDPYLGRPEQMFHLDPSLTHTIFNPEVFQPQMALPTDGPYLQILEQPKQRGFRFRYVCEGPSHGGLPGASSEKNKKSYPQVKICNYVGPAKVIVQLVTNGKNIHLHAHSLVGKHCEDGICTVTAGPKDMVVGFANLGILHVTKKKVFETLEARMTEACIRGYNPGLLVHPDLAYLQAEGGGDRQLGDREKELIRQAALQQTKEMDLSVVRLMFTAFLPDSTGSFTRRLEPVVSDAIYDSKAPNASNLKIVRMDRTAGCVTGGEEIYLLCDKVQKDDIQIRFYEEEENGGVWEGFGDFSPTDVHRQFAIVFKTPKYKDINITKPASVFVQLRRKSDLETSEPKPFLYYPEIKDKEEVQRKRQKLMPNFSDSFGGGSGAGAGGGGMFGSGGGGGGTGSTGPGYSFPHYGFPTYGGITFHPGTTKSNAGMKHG
mut p53 react: mutant p53 pathway reactivation; SW480 PUMA-promoter luciferase; activation, % at 9.98 µM; 1.5% of 28,000 active; AID 624151; in the data active means activation above about 52%
Myc binder: binds human c-Myc on microarray; small molecule microarray, His-c-Myc binding, anti-His fluorescence; calls only; 1.5% of 17,000 active; AID 624141;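 active means spot fluorescence over background with P-value below 7% in all four replicate spots, showing protein binding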
mut p53 SMM: binders of human mutant p53. small molecule microarray binding, anti-GST fluorescence. calls only. 0.4% of 17,000 active. AID 624136;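 active means compounds whose four printed spots each glow above background more than chance allows, each with a p-value under 7%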
STAT3 SMM: binders of human STAT3; P40763; Small molecule microarray, His-STAT3 binding, anti-His fluorescence; calls only; 0.2% of 17,000 active; AID 624138;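 active means compounds whose four printed spots each show fluorescence over background unusually high for their array block, chance value under 7%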
Numbers stand for hits; . = inactive; / = no result shown; + = active, no number.

SMILES	NFkB binder	mut p53 react	Myc binder	mut p53 SMM	STAT3 SMM
Cc1cc(C)cc(OCC(=O)Nc2cccc(-c3nnc(-c4ccco4)o3)c2)c1	/	.	/	/	/
COc1ccc(OC)c(S(=O)(=O)Nc2cc([N+](=O)[O-])ccc2C)c1	.	.	.	.	.
Cc1cc(C)c(C#N)c(SCC(=O)Nc2ccc(C(N)=O)cc2)n1	/	105.3	/	/	/
CCOc1ccccc1-c1nnc(SCC(=O)Nc2ccc(I)cc2)o1	/	.	/	/	/
CC(C)(C)C1CCc2c(sc3ncn(CC(=O)NCc4ccco4)c(=O)c23)C1 (centres undefined)	/	.	/	/	/
C[C@@H]1CN([C@@H](C)CO)C(=O)c2cc(NC(=O)Nc3ccc4c(c3)OCO4)ccc2O[C@@H]1CN(C)CC1CCCCC1	.	.	.	.	.
C[C@H](O)C1=CC2(CC[C@@H]3C(C(=O)O)=CO[C@@H](O[C@@H]4O[C@H](CO)[C@@H](O)[C@H](O)[C@H]4O)[C@@H]32)OC1=O (some centres undefined)	.	.	.	.	.
Nc1[nH]nc2nc3ccccc3nc12	.	64	.	.	.
CCc1cccc(OCC(=O)Nc2ccccc2C(N)=O)c1	/	130	/	/	/
CN(c1ccc(OCC(=O)O)cc1)S(=O)(=O)c1ccc(F)cc1	+	.	.	.	.
COc1ccc(NC(=O)c2ccc(OC(C)C(=O)Nc3ccccc3C(F)(F)F)cc2)cc1Cl (centres undefined)	/	.	/	/	/
Cc1ccc(S(=O)(=O)NCCC(=O)Oc2ccc3c(=O)c(-c4ccc(F)cc4)coc3c2)cc1	.	105	.	.	.
Cc1cc(I)cnc1NC(=S)NC(=O)c1ccco1	.	76	.	.	.
Cc1ccc(-c2nnc(SCC(=O)c3cccc([N+](=O)[O-])c3)n2C)cc1	.	.	.	+	.
Cc1ccc(-c2noc(CSc3nnc(C)n3-c3cccc(C)c3)n2)cc1	/	.	/	/	/
C[C@H](CO)N1C[C@H](C)[C@@H](CN(C)CC2CC2)OCCCC[C@H](C)Oc2ccc(NC(=O)Nc3cccc4ccccc34)cc2C1=O	+	/	.	.	.
CCOC(=O)c1c(NC(=S)Nc2nc(C)cc(C)n2)sc2c1CCCCCC2	.	.	.	.	.
COc1ccc(OCC(=O)Nc2cccc(-c3cnc4ccccc4n3)c2)cc1	/	92	/	/	/
CCC(=O)Nc1cccc(NC(=O)COc2ccc3ccccc3c2)c1	/	94	/	/	/
COc1ccc(C#Cc2ccc3c(c2)[C@]2(C(=O)N3)[C@H](c3ccc(OCCO)cc3)N3[C@H](c4ccccc4)[C@H](c4ccccc4)OC(=O)[C@H]3[C@@H]2C(=O)N2CCc3cc(OC)c(OC)cc3C2)cc1	+	/	.	.	.
Cc1cccc(OCC(=O)Nc2cccc(-c3nnc(-c4ccccc4)o3)c2)c1	/	91	/	/	/
CC(C(=O)Nc1cc(Cl)ccc1Oc1ccccc1)N(c1ccccc1)S(C)(=O)=O (centres undefined)	/	.	/	/	/
Nc1nc(CSc2ccccn2)nc(Nc2ccccc2)n1	/	89	/	/	/
C[C@H](CO)N1C[C@H](C)[C@H](CN(C)C(=O)NC2CCCCC2)Oc2c(NC(=O)Nc3ccc(C(F)(F)F)cc3)cccc2C1=O	.	.	.	.	.
O=C(O)CCC(=O)Nc1ccc(Br)c2cccnc12	.	.	+	.	.
SMILES	NFkB binder	mut p53 react	Myc binder	mut p53 SMM	STAT3 SMM
C=C(C(=O)O)C1CCC2(C)CCC(O)C2(C(C)=O)C1 (centres undefined)	.	.	.	.	.
Cc1cc(C(F)(F)F)nc(SCC(=O)Nc2ccc(I)cc2)c1C#N	/	.	/	/	/
C[C@@H]1CCCCO[C@@H](CN(C)C(=O)CCC(F)(F)F)[C@H](C)CN([C@@H](C)CO)C(=O)c2cc(NC(=O)CCC(F)(F)F)ccc2O1	+	.	+	.	.
C[C@H](CO)N1C[C@H](C)[C@H](CN(C)C(=O)Cc2ccccc2)OCCCC[C@H](C)Oc2ccc(NC(=O)Nc3ccc(F)cc3)cc2C1=O	.	.	.	.	.
Fc1cccc(/C=N/N=C/c2cccc(F)c2)c1	.	88	.	.	.
CC1OC(OC2C(OC3C(O[C@H]4CC[C@@]5(C)C(CC[C@]6(C)C5CC=C5C7CC(C)(C)CC(O)[C@]7(C)CC[C@]56C)C4(C)C)OC(C(=O)O)C(O)C3O)OCC(O)C2O)C(O)C(O)C1O (some centres undefined)	+	.	+	.	.
Cc1sc2ncnc(SCC(=O)Nc3ccc(F)cc3)c2c1C	/	.	/	/	/
Cc1cccc(-c2nnc(SCC(=O)Nc3ccc(Br)cc3F)o2)c1	/	80	/	/	/
C[C@@H]1CC[C@]2(C(=O)OC3OC(CO)C(OC4OC(CO)C(O)C(O)C4O)C(O)C3O)CC[C@]3(C)C(=CCC4[C@@]5(C)CC[C@H](O)[C@](C)(C(=O)O)C5CC[C@]43C)C2[C@]1(C)O (some centres undefined)	.	.	.	.	.
O=C(O)CCC(=O)Nc1ccccc1C(=O)O	.	.	+	.	.
COc1ccc(NC(=O)CSc2ccccn2)cc1Cl	/	.	/	/	/
CCn1c(SCC(=O)c2cccc([N+](=O)[O-])c2)nnc1-c1ccccc1F	/	.	/	/	/
COc1ccc(-c2csc(N3N=C(C)C(C(c4ccc(Cl)cc4)C(C#N)C(N)=O)C3=O)n2)cc1 (centres undefined)	/	.	/	/	/
O=C(Nc1ccc(I)cc1C(=O)NCc1cccnc1)c1ccco1	/	.	/	/	/
COc1ccc(C#Cc2ccc3c(c2)[C@]2(C(=O)N3)[C@H](C(=O)N3CCc4cc(OC)c(OC)cc4C3)[C@H]3C(=O)O[C@H](c4ccccc4)[C@H](c4ccccc4)N3[C@@H]2c2ccc(OCCO)cc2)cc1	+	/	.	.	.
Cc1cc(OCC(=O)Nc2ccccc2C(=O)NC2CCCCC2)ccc1Br	/	.	/	/	/
COc1ccc(OCC(=O)Nc2ccc3oc(-c4cccc(Br)c4)nc3c2)cc1	/	.	/	/	/
C/C=C1/CN[C@H]2Cc3c([nH]c4ccccc34)C(=O)C[C@H]1C2C(=O)OC (some centres undefined)	.	.	.	.	.
O=C(c1ccccc1Cl)n1nc(-c2ccccc2)nc1NCc1ccco1	/	.	/	/	/
c1ccc(OCCCc2nc(-c3ccccn3)no2)cc1	.	69	.	.	.
CC(C)(C)c1ccc(OCC(O)Cn2cnc3ccccc32)cc1 (centres undefined)	/	.	/	/	/
COc1ccccc1/C=C/C(=O)N1CCCC(c2ccccc2)C1 (centres undefined)	/	101.4	/	/	/
O=S(=O)(Nc1ncccn1)c1ccc(NC(=S)Nc2ccc3c(c2)CCC3)cc1	/	.	/	/	/
CC(=O)c1ccc(NC(=O)CSc2nc3ccc(NC(=O)c4ccccc4Cl)cc3s2)cc1	/	81	/	/	/
C[C@H](CO)N1C[C@H](C)[C@H](CN(C)C(=O)Nc2cccc3ccccc23)Oc2ccc(NC(=O)Nc3cccc4ccccc34)cc2CC1=O	.	.	.	.	.
SMILES	NFkB binder	mut p53 react	Myc binder	mut p53 SMM	STAT3 SMM
COc1ccc(CC(=O)Nc2ccc(O)cc2C(=O)O)cc1OC	/	.	/	/	/
Cc1ccc(S(=O)(=O)N[C@H](C(=O)NCCn2cc(CN3C(=O)COC[C@H]3c3ccccc3)nn2)C(C)C)cc1	.	/	.	+	.
c1cnc(SCCCCOc2ccc3c(c2)CCC3)nc1	/	70.9	/	/	/
C[C@H]1CCCCO[C@@H](CN(C)C(=O)Nc2ccccc2)[C@@H](C)CN([C@@H](C)CO)C(=O)c2cc(NC(=O)C3CCCCC3)ccc2O1	.	.	+	.	.
COc1ccc(C(=O)Nc2ccccc2C(=O)NC(C(=O)O)C(C)C)cc1 (centres undefined)	.	.	+	.	.
O=C1c2ccccc2C(=O)N1CCCc1nc(-c2ccccn2)no1	/	.	/	/	/
Cc1ccc([N+](=O)[O-])c(OCCCCn2cncn2)c1	/	.	/	/	/
O=C(CS(=O)(=O)c1ccc2ccccc2c1)c1cc2ccccc2oc1=O	.	.	+	.	.
CCCCCCCC/C=C/CCCCCCCC(=O)NCCc1ccc(O)c(O)c1	.	.	.	.	.
C[C@H]1CN([C@@H](C)CO)C(=O)c2cccc(NC(=O)NC3CCCCC3)c2O[C@@H]1CN(C)C(=O)Nc1ccc(C(F)(F)F)cc1	+	.	+	.	.
CCOC(=O)c1ccccc1NC(=O)COc1ccccc1	.	.	.	.	.
CCc1ccc(OCC(=O)Nc2cc(OC)ccc2OC)c(Br)c1	/	58.0	/	/	/
C[C@H](CO)N1C[C@H](C)[C@@H](CN(C)C(=O)C2CCCCC2)OCCCC[C@H](C)Oc2ccc(NS(=O)(=O)c3cccs3)cc2C1=O	.	.	.	.	.
Cc1sc(NC(=S)NC(=O)c2ccco2)c(C(N)=O)c1C	/	59	/	/	/
O=C(O)Cn1nnnc1-c1ccc(F)cc1	+	.	+	.	.
